# Results: PubChem BioAssay (NCATS)
# Values joined by “and” are separate entries in the source; they are usually repeats but may differ in a detail not shown here. Identical values can stand only once. Records with an inconclusive call do not appear. Active and inactive are the calls of the source. Unless noted, calls come from the whole dose curve; as a rule, active = well fitted curve in the direction sought with a large enough effect; inconclusive = small, poorly fitted or top-dose-only effect, or another doubt; inactive = no such curve, though single readings can be large; an effect the other way counts as inactive or inconclusive.
# Tests used:
# [1] = AP1 Signaling Pathway (AID 357; active = well fitted curve in either direction with a large enough effect, not every such curve was filed as active; note: % is set by controls: 0 for no effect and ±100 for the full control effect)
# How it was run: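 In this screen, ME-180 cells in Opti-MEM with 0.5% dialyzed FBS received EC50 EGF and compound titrations for 5 h. AP-1 reporter beta-lactamase was detected via CCF4 ratio, giving AC50 for positive and negative modulators.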
# [2] = Stat Signaling Pathway (AID 446; active = well fitted curve in either direction with a large enough effect, not every such curve was filed as active;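 note: ME-180 cervical cancer cells given 40 pM IL-6 alongside compound; SIE-controlled beta-lactamase reporter measured as 460/530 nm FRET emission ratio; % is set by controls: 0 for no effect and ±100 for the full control effect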)
# How it was run: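 Emission at 460 and 530 nm (excitation 405 nm) reports SIE-controlled beta-lactamase in ME-180 cells. Cells received compound with 40 pM IL-6 for 5 hrs at 37 C; data scaled between 300 pM IL-6 and 125 nM JAK-inhibitor controls.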
# [3] = molecular target: Glucocorticoid receptor (Homo sapiens) (UniProt P04150); test: GR-GFP Redistribution (AID 450;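 active = compounds whose dose series gives a full or clear partial fitted curve of increased nuclear translocation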; note: potency is the fitted concentration of half-maximal effect); conditions: U2OS GR-GFP nuclear translocation, laser cytometry, 2 h
# [4] = molecular target: Glucocorticoid receptor (Homo sapiens) (UniProt P04150); test: GR-EFC Redistribution (AID 451; calls by dose curve; note: potency is the fitted concentration of half-maximal effect); conditions: CHO-K1 GR-EFC translocation, beta-gal luminescence, 2 h
# How it was run: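 CHO-K1 cells stably expressing nuclear-localized β-gal enzyme acceptor and GR fused C-terminally to the enzyme donor fragment; ligand-driven nuclear translocation restores β-gal by complementation. Compounds titrated up to 46 uM final, 2 h at 37 °C; luminescence read.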
# [5] = molecular target: Mitogen-activated protein kinase 10 (Mus musculus) (UniProt Q61831); test: JNK3 AlphaScreen Assay (AID 530; active = well fitted curve in either direction with a large enough effect, not every such curve was filed as active;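 note: kinase came from lysate of stimulated human HepG2 cells; signal reports phosphorylation of biotinylated GST-cJun 1-79 at Ser73 with 10 µM ATP; % is set by controls: 0 for no effect and ±100 for the full control effect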)
# How it was run: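 Biotinylated GST-cJun(1-79) served as substrate for JNK3 in HepG2 lysates stimulated with IL-1beta and TNF-alpha. ATP was 10 uM final, pH 7.6. Ser73 phosphorylation was quantified by AlphaScreen (680 nm excitation).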
# [6] = qHTS Assay for Lipid Storage Modulators (AID 1519; calls by dose curve); conditions: Drosophila S3 cells, BODIPY lipid droplet/cell ratio, laser cytometry, cells loaded with oleic acid
# How it was run: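 Cells seeded at 5,000 per well were treated with compounds over a concentration series and loaded with oleic acid (400 uM, as added). Lipid droplet fluorescence (488 nm excitation, 500-530 nm channel) was read by laser-scanning cytometry and normalized to 20 uM Triacsin C.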
# [7] = molecular target: Ubiquitin carboxyl-terminal hydrolase 1 (Homo sapiens) (UniProt O94782); test: Inhibitors of USP1/UAF1: Pilot qHTS (AID 504865);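 note: rhodamine fluorescence freed from ubiquitin-rhodamine substrate followed over time; top concentration of the series differs between compounds; % is set by controls: 0 for no effect and ±100 for the full control effect; nearly all actives have a fitted effect of over 35% in size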
# How it was run: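 USP1/UAF1 complex (1nM) preincubated with compound 15 min at room temperature, then Ub-Rho substrate (150nM final) added. Fluorescence read kinetically at 480/540 nm, 6 reads every 60 seconds. Buffer: 50mM HEPES pH 7.8, 0.5mM EDTA, 0.1 mg/ml BSA, 1mM TCEP, 0.01% Tween-20.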
# [8] = NFAT Signaling Pathway (AID 444; active = well fitted curve in either direction with a large enough effect, not every such curve was filed as active;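 note: carbachol stimulus at about its EC50 of 1 µM final; % is set by controls: 0 for no effect and ±100 for the full control effect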); conditions: Jurkat NFAT-bla M1, carbachol, beta-lactamase ratio, 5 h; at 17.2 µM (top of the series) unless noted
# How it was run: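 Jurkat cells carrying an NFAT-driven β-lactamase reporter and co-transfected muscarinic M1 receptor were treated with compound plus carbachol (1 uM final, an EC50 level) for 5 h at 37 °C. CCF4 loading followed for 1 h at RT; 460/530 nm ratio gave %activity.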
# [9] = molecular target: ATP-dependent 6-phosphofructokinase (Trypanosoma brucei brucei) (UniProt O15648); test: qHTS Assay to Find Inhibitors of T. brucei phosphofructokinase: hit validation (AID 492961)
# How it was run: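 Reaction: 0.1 M triethanolamine pH 8.0, 5 mM MgCl2, F6P 0.5 mM, ATP 0.1 mM, PFK 1.25 nM, 45 min RT. Read-out: ADP-Glo luminescence. Analysis: concentration-response fits, classed by r2 and efficacy.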
# [10] = S16 Schwann cell PMP22 intronic element firefly luciferase assay (AID 624032); note: nearly all actives have a fitted effect of over 30% in size; note: potency is the fitted concentration of half-maximal effect;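 for activity change, negative = inhibition: plate controls were DMSO for no effect and PTC124 positive control mean for full effect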
# How it was run: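 Rat S16 Schwann cells stably carrying a PMP22 intronic element-driven Fluc reporter were seeded overnight, then exposed to compounds for 24 h at 37 °C. Luminescence was normalized to PTC124 (positive control) and DMSO (0% activity).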
# [11] = qHTS profiling for inhibitors of Plasmodium falciparum proliferation (AID 504749); note: potency is the fitted concentration of half-maximal effect;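 for activity, negative = inhibition: 0% = DMSO vehicle and full inhibition = artemisinin control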; for all read-outs here: nearly all actives have a fitted effect of over 60% in size; conditions: P. falciparum in erythrocytes, SYBR Green DNA, 72 h; for activity, negative = inhibition: at 28.7 µM (top of the series)
# How it was run: (§1)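 Fluorescence of SYBR Green-bound parasite DNA, read at 485/535 nm, served as the growth measure. Infected erythrocytes were cultured with compound 72 h; artemisinin (0.29 uM) and DMSO wells defined the normalization range.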
# [12] = tested on: C2A; test: as above; conditions: P. falciparum in erythrocytes, SYBR Green DNA, 72 h; series mostly up to 12.8 µM
# How it was run: as §1
# [13] = tested on: CP201; test: as above; conditions: P. falciparum in erythrocytes, SYBR Green DNA, 72 h; series mostly up to 12.8 µM
# How it was run: as §1
# [14] = tested on: CP238; test: as above; conditions: P. falciparum in erythrocytes, SYBR Green DNA, 72 h; series mostly up to 12.8 µM
# How it was run: as §1
# [15] = tested on: CP250; test: as above; conditions: P. falciparum in erythrocytes, SYBR Green DNA, 72 h; series mostly up to 12.8 µM
# How it was run: as §1
# [16] = tested on: FAB9; test: as above; conditions: P. falciparum in erythrocytes, SYBR Green DNA, 72 h; series mostly up to 12.8 µM
# How it was run: as §1
# [17] = tested on: JCK; test: as above; conditions: P. falciparum in erythrocytes, SYBR Green DNA, 72 h; series mostly up to 12.8 µM
# How it was run: as §1
# [18] = tested on: PC49; test: as above; conditions: P. falciparum in erythrocytes, SYBR Green DNA, 72 h; series mostly up to 12.8 µM
# How it was run: as §1
# [19] = tested on: SC27B; test: as above; conditions: P. falciparum in erythrocytes, SYBR Green DNA, 72 h; series mostly up to 12.8 µM
# How it was run: as §1
# [20] = molecular target: 3',5'-cyclic-AMP phosphodiesterase 4B (Homo sapiens) (UniProt Q07343); test: qHTS Assay for Inhibitors of PDE-IV (AID 607; active = well fitted activation curve with a large enough effect in the main read-out, with a control signal flat, not every such curve was filed as active; note: % of control where 0% means no effect)
# How it was run: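 The readout is membrane depolarisation from a cAMP-sensing CNG channel, detected with a potential dye at ex 535/em 590. Cells were HEK293-derived (endogenous PDE-IV) at 1000 cells/well, titrated up to 22.9 uM final.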
# [21] = measured here: cell count channel max response
# [22] = measured here: lipid channel max response
# Chain of Glucocorticoid receptor (Homo sapiens) (P04150 whole entry, looked up, the tested form may be a part): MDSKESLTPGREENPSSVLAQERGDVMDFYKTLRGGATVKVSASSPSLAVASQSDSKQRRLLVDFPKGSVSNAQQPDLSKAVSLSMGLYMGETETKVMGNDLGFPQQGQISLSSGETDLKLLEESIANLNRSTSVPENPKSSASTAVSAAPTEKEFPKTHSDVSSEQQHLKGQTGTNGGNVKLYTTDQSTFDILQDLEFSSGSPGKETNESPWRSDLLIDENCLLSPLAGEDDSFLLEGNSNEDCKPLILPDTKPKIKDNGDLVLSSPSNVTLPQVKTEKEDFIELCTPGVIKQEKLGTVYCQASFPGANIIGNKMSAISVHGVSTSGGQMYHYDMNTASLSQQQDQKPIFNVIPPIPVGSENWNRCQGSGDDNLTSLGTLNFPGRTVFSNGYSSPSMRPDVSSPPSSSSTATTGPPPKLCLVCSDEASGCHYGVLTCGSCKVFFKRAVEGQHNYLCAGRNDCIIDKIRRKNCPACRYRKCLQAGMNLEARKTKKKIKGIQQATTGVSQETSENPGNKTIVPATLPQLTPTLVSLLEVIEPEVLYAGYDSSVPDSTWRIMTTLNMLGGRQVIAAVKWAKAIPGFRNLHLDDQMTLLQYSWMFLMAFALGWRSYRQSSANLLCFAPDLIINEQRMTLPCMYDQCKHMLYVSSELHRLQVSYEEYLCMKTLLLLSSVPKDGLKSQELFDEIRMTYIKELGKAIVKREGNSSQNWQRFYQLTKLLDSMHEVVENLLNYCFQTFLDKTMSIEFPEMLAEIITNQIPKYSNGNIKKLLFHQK
# Chain of Ubiquitin carboxyl-terminal hydrolase 1 (Homo sapiens) (O94782 whole entry, looked up): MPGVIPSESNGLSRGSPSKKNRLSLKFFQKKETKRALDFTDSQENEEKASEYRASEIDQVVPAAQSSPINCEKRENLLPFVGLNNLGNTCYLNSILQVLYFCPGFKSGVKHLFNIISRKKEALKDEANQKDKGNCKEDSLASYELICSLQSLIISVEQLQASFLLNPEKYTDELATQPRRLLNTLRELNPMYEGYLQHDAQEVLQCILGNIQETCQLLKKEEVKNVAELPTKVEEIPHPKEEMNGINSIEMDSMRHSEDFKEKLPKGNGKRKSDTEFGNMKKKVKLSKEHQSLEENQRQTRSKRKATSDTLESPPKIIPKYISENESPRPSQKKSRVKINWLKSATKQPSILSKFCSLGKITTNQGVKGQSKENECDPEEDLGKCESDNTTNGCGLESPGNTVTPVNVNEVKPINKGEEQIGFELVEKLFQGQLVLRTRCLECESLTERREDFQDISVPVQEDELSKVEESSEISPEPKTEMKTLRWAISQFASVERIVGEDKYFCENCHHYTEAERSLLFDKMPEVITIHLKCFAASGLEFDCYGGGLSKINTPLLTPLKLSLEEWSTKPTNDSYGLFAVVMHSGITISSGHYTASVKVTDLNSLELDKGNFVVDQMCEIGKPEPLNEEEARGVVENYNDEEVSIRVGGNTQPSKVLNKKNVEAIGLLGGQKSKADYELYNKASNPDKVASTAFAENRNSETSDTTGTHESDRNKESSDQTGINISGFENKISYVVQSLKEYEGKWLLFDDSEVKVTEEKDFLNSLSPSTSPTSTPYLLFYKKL
# Chain of 3',5'-cyclic-AMP phosphodiesterase 4B (Homo sapiens) (Q07343 whole entry, looked up): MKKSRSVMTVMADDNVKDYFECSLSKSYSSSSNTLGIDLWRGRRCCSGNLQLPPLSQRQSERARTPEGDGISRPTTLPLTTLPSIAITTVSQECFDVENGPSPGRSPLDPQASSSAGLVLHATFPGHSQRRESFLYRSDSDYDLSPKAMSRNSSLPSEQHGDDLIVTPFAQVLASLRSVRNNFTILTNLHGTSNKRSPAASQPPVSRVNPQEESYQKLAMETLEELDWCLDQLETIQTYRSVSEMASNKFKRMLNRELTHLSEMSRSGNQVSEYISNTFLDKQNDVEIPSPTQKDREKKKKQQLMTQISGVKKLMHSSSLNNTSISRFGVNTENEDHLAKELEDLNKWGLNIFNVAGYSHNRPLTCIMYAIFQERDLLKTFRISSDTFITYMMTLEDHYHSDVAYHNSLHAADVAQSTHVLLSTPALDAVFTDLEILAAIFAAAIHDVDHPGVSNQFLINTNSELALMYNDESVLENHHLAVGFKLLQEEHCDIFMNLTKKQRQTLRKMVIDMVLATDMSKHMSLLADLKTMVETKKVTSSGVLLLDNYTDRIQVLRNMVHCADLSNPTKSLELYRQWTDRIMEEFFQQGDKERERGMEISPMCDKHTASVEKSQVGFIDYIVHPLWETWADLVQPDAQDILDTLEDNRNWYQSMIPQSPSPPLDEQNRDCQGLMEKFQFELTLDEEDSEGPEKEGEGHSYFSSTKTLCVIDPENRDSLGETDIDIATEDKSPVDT
# Chain of ATP-dependent 6-phosphofructokinase (Trypanosoma brucei brucei) (O15648 whole entry, looked up): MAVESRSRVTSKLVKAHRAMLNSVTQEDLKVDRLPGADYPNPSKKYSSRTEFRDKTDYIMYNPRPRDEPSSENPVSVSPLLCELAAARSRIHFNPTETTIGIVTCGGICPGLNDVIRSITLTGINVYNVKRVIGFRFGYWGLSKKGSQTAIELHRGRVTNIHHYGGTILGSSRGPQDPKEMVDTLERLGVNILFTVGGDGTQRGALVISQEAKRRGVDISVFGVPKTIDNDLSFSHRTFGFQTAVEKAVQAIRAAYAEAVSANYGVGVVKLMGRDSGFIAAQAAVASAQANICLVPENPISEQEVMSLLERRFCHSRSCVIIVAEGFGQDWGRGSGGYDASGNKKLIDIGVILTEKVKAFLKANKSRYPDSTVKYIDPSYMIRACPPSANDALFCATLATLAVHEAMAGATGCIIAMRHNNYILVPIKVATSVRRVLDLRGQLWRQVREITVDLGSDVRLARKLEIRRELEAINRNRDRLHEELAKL
smiles,measurement,setting,value
CNCCC=C1c2ccccc2C=Cc2ccccc21,outcome,[1],inactive
same,outcome,[2],inactive
same,Potency,[3],> 20.6 µM (inactive)
same,Potency,[4],> 20.6 µM (inactive)
same,Potency,[5],inactive
same,"activity change, negative = inhibition",[6]; at 25.7 µM (top of the series),-3.6% (inactive)
same,max response,[6]; [21],-2.2%
same,max response,[6]; [22],-8.1%
same,Potency,[7],inactive
Cc1ccc2c(c1)c1c3n2CCN[C@H]3CCC1,outcome,[1],inactive
same,"activity change, negative = inhibition",[8],-11.2% (inactive)
same,outcome,[2],inactive
same,Potency,[3],> 20.6 µM (inactive) and > 46 µM (inactive)
same,Potency,[4],> 20.6 µM (inactive) and > 46 µM (inactive)
same,Potency,[5],inactive
same,"activity change, negative = inhibition",[6]; at 25.7 µM (top of the series),-2.69% (inactive)
same,max response,[6]; [21],-5.65%
same,max response,[6]; [22],-6.69%
same,outcome,[9],inactive
same,Potency,[7],inactive
same,Potency,[10],inactive
same,"activity, negative = inhibition",[11]; parasite line A,-1.32% (inactive)
same,"activity, negative = inhibition",[11]; parasite line B,1.18% (inactive)
same,Potency,[12],inactive
same,Potency,[13],inactive
same,Potency,[14],inactive
same,Potency,[15],inactive
same,Potency,[16],inactive
same,Potency,[17],inactive
same,Potency,[18],inactive
same,Potency,[19],inactive
CC(C)(C)CC(C)(C)c1ccc(OCOCCOCCO)c(Cc2cc(C(C)(C)CC(C)(C)C)cc(Cc3cc(C(C)(C)CC(C)(C)C)ccc3OCOCCOCCO)c2OCOCCOCCO)c1,outcome,[1],inactive
same,outcome,[2],inactive
same,Potency,[3],> 20.6 µM (inactive)
same,Potency,[4],> 20.6 µM (inactive)
same,Potency,[5],inactive
same,outcome,[20],inactive
same,"activity change, negative = inhibition",[6]; at 25.7 µM (top of the series),-6.93% (inactive)
same,max response,[6]; [21],-10.1%
same,max response,[6]; [22],-15.2%
O=C(N/N=C\c1ccc([N+](=O)[O-])o1)c1ccc(O)cc1,outcome,[1],inactive
same,"activity change, negative = inhibition",[8],1.26% (inactive)
same,outcome,[2],inactive
same,Potency,[3],> 20.6 µM (inactive)
same,Potency,[4],> 20.6 µM (inactive)
same,Potency,[5],inactive
same,outcome,[20],inactive
same,"activity change, negative = inhibition",[6]; at 25.7 µM (top of the series),-1.38% (inactive)
same,max response,[6]; [21],-7.99%
same,max response,[6]; [22],-11.6%
same,outcome,[9],inactive
same,Potency,[10],3.46 µM (active)
same,Potency,[11]; parasite line A,1.41 µM (active)
same,Potency,[11]; parasite line B,2.82 µM (active)
same,Potency,[12],3.16 µM (active)
same,Potency,[13],5.73 µM (active)
same,Potency,[14],3.16 µM (active)
same,Potency,[15],3.16 µM (active)
same,Potency,[16],3.16 µM (active)
same,Potency,[17],3.98 µM (active)
same,Potency,[18],2.24 µM (active)
same,Potency,[19],3.55 µM (active)
CS(=O)(=O)Nc1cccc(-c2nc(Nc3ccccc3)c3ccccc3n2)c1,outcome,[1],inactive
same,Potency,[3],> 46 µM (inactive)
same,Potency,[4],> 46 µM (inactive)
same,Potency,[5],inactive
same,"activity change, negative = inhibition",[6]; at 57.5 µM (top of the series),7.97% (inactive)
same,max response,[6]; [21],-5.28%
same,max response,[6]; [22],2.43%
O=C(c1cc(C(F)(F)F)cc(C(F)(F)F)c1)N1CCC[C@@]2(CCN(c3ccccn3)C2)C1,outcome,[1],inactive
same,outcome,[2],inactive
same,Potency,[4],> 46 µM (inactive)
same,Potency,[5],inactive
same,"activity change, negative = inhibition",[6]; at 57.5 µM (top of the series),-14.3% (inactive)
same,max response,[6]; [21],-3.88%
same,max response,[6]; [22],-16.6%
